± gives the standard deviation of the averaged measurements. In all, about 25,000 sequences were measured (“ln(normalized median fluorescence intensity)”: median about 8.6, highest 2% from about 10 on). This is one part of a sample in which the highest values are shown more often than they occur.
System: PfAP2-EXP AP2 domain (GST-tagged)
Test: gcPBM binding intensity (ln(normalized median fluorescence intensity)); higher = stronger DNA binding
Method in brief: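 After 1 h on an Agilent 4 × 180k array of primer-extended double-stranded 36-bp intergenic genomic probes and negative controls, bound GST-tagged P. falciparum DNA-binding domains were detected with Alexa488 anti-GST antibody and scanned at 488 nm. The domains had been expressed in E. coli, and binding took place in 1× PBS with 1% milk, 0.2 mg/ml BSA, 0.5% salmon testes DNA and 0.03% Triton X-100. Binding intensity is the highest Masliner-normalised natural-log median intensity across replicate spots of either probe orientation.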

Sequence | gcPBM binding intensity (ln)
ATACAACATATATATACACACATATAATAATAATAA [CACACA_site3367] | 8.62 ± 0.42
TATGAACACCCAAATACACACACTCAAAAAAAAAAA [CACACA_site5466] | 8.4 ± 0.32
AAAGCACCCAAGAATACACACAAATATTATAAAAAA [CACACA_site111] | 8.57 ± 0.58
ATGATATTATAAAAAAGTACATATGTATATAATTAT [XGTACX_site7652] | 8.88 ± 0.45
TTAGCAACTATTACTACACACATTTGTATTTAATTT [CACACA_site4961] | 8.49 ± 0.35
CTTTAAACCCTGAACACACACAAATACACCCAAAAA [CACACA_site4297] | 8.81 ± 0.42
AATATTCAATATAAAGTGCATTATTGTGGACCTAAT | 8.77 ± 0.099
TTTTTTTTTTTGTTCACACATATATATATATATATA [CACACA_site5376] | 10.2 ± 0.37
TTCACTTTTTTTTTTTTTTTTTTTTTTTTTTTTATT [GTGCAC_negctrl_site350] | 8.07 ± 0.56
TATATCTTAATATACACACACACATATATATATATA [CACACA_site4968] | 10 ± 0.35
TTATAAATGTAACGATGTACTTTTAAAAGTTTCCTT [XGTACX_site109] | 8.36 ± 0.38
GAAAAAAAAAAAAATACACACAAATTGGTATATAAT [CACACA_site4369] | 8.41 ± 0.39
TAAATATGAGGGAACACACACATGATATATAAATTC [CACACA_site2400] | 8.81 ± 0.43
ATAATGTAGAACTAGAGTACATAAAAAAATAAACAT [XGTACX_site5205] | 9.06 ± 0.47
CTTACCAAAAGACACACACACACAAGATATATAAAT [CACACA_site6964] | 8.77 ± 0.56
TTTTTATATATATTCTCACACACTTTTTATTTTAAC [CACACA_site657] | 8.7 ± 0.46
CATATTCCCCCCCACACACACACACCCATACATACC [CACACA_site2303] | 11.1 ± 0.18
AAAAAAAAATTATTCACACATATATATATATATATA [CACACA_site5579] | 10.2 ± 0.33
TTTTTGTTATTATGTGTGCACATATATATATATATA | 10.3 ± 0.4
AGTTTAATTTTGTATACACACATTTGAATTATTAAT [CACACA_site7625] | 8.77 ± 0.5
ATTTAAAACAAAAGTAGTACGTCTAATAAATTCAAC [XGTACX_site4344] | 8.45 ± 0.34
ATACATATATATATATGTACATATGTATTTTTTATT [XGTACX_site105] | 8.63 ± 0.38
TAGCCATTTTTATATTGTACTTATATAATCACATTT [XGTACX_site4407] | 8.72 ± 0.4

Sequence | gcPBM binding intensity (ln)
ATTTATATTTTATATACACACATGAACTTATATGGA [CACACA_site3167] | 8.37 ± 0.41
ATCCATCTTTTAATTTGTACTTATTCTTTTTTCTTT [XGTACX_site5299] | 9 ± 0.67
TTTTTAATTTTTTTTAAACACACACCGTACATTCAA [CACACA_site7925] | 8.54 ± 0.38
TAGAAATAAGAAAAATGTACATATAATATTGAAAGT [XGTACX_site3043] | 9.17 ± 0.35
GACATATTCCCCCCCACACACACACCCACATACATA [CACACA_site2302] | 10.8 ± 0.11
TACCTAAATAAATGGACACACACATATATATATATA [CACACA_site8407] | 10.1 ± 0.3
TCTGTAAAGTAATGGACACACAATATATCCATTTAT [CACACA_site1536] | 8.35 ± 0.35
TAATTTTTTATATATTGTACAAATAATATATGATGT [XGTACX_site268] | 8.46 ± 0.23
ATTTTTTTTTTTAATACACACAATTTTGATGAAGCA [CACACA_site3157] | 8.26 ± 0.41
AAAAAAAAAAAAAAAACACACATACACCCCCACCCA [CACACA_site9117] | 10.4 ± 0.3
GTTATATTTAAAATAGTGCAATAAAAATAATAATAT | 8.89 ± 0.2
AATATAAGAATATATACACACATAAATACATACATA [CACACA_site4128] | 8.6 ± 0.31
AAAAAAATGAAACACACACACACATATATATATATA [CACACA_site1043] | 10.1 ± 0.26
ATTTTCATGATAAAGGTGCAATTATTTTTATAAGAA | 8.74 ± 0.13
ATACACTAGAAAATTTTATAGTATTATTAATGTTAA [GTGCAC_negctrl_site101] | 8.19 ± 0.42
TAAAAATCCACAAGCACACAAATGTACATATATATA [CACACA_site2462] | 8.71 ± 0.24
GAACGCCATTCACATAAAGGGATACATAAATAAATA [XGTACX_negctrl_site330] | 8.4 ± 0.42
TATATATATATATATATAATACGAATTTGTAGTACA [TGCATGCA_negctrl_site224] | 10.2 ± 0.16
GATATGTGTATAATATGTACATATATATATATATAT [XGTACX_site6531] | 10.2 ± 0.5
TAATAATTAATTAATATAATATTTTTTCATAATTAT [XGTACX_negctrl_site602] | 8.22 ± 0.4
TATATATATAAAATATGTACATAAAATTATTTATTT [XGTACX_site7666] | 8.61 ± 0.26
TATACCTATAGACACACACACATAAATAGATATATA [CACACA_site6748] | 8.83 ± 0.51
AAAAAAAAAAAATACACACACACATATATATATATA [CACACA_site731] | 10.2 ± 0.18

Sequence | gcPBM binding intensity (ln)
TATATATATATATGTACACACACACCGATAAATAAA [CACACA_site8041] | 10.21 ± 0.085
TATATGGAGAGATATGCACACTGTATGAATGCCCCC [CACACA_site8853] | 10.3 ± 0.33
ATATATATATATATGTGTACTTATATATTTAAAAAA [XGTACX_site1761] | 10 ± 0.27
ATTAATTATGTATTTCAACAAAGAAGTGTTATATAT [GTGCAC_negctrl_site215] | 8.49 ± 0.35
TATATATGTTAAAACGTGCACATATATATATATATA [GTGCAC_site9589] | 10.2 ± 0.21
ATTTAGAAAAATAAAACACACATATATATGTAAATA [CACACA_site4113] | 8.66 ± 0.48
ATATAAAAAAAATTTAGTACATATATATATATATAT [XGTACX_site8635] | 10.2 ± 0.48
AATCAATAAATAAAAACATGCATATATATATATATA [TGCATGCA_site438] | 10.3 ± 0.47
AAGCATAAAGTATATAGTACATATATATATATATAT [XGTACX_site2945] | 10.2 ± 0.26
ACACATAATATGTGTAGTACTTTTTCTTTAACATTA [XGTACX_site1436] | 8.64 ± 0.36
TATATATATATATATACACACACACCCACCAAAGCG [CACACA_site7904] | 10.3 ± 0.26
TATAAATATACACCCACACACATATATAAATAAATA [CACACA_site7717] | 8.93 ± 0.79
AAATGTACAGGACGCACACACATATTTATATTTATA [CACACA_site7689] | 8.55 ± 0.33
TATATATATATATATACACACATACAGATATATATT [CACACA_site4629] | 10.2 ± 0.36
AAATTATATCCCCTTTGTACTTACAGATCTTTATAC [XGTACX_site8163] | 8.77 ± 0.51
CATACACCCATACATACACACATACATACACCCATA [CACACA_site5124] | 8.67 ± 0.47
TTTTTTTTTTTTAATACACACATATTTATATTTATT [CACACA_site7802] | 8.44 ± 0.3
ATAATATAGAAACACACACACATATATATATACATT [CACACA_site555] | 8.71 ± 0.29
TATATATTAAAACACACACACATATATATATATATA [CACACA_site3787] | 10 ± 0.38
GGCATACACGAACACACACACACACGCACATATATA [CACACA_site6426] | 8.96 ± 0.52
ATATATATATATATATATATAATTTTTTTTGTTTTT [TGCATGCA_negctrl_site453] | 10.3 ± 0.3
TCATACGAAATATAAACACACATACAATAAATAAAT [CACACA_site5156] | 8.78 ± 0.44
CTTTTCTATTTTTTCGTGCACTATAAATATTTTAAT | 9.6 ± 0.23

Sequence | gcPBM binding intensity (ln)
ATTTTATTTTCTCACACACACATATATATATATATA [CACACA_site5781] | 10.4 ± 0.4
ACATGTATACTTTTTACGAAAAAAAAAAAAAAAAAA [CACACA_negctrl_site1638] | 8.09 ± 0.45
TTGTATTTTTAAATGACACACACATATATATATATA [CACACA_site8481] | 10.1 ± 0.38
TCTTAATATGGTAATACACACTAATATACTTTTGTT [CACACA_site4969] | 8.55 ± 0.31
ATATAAATAAAAAAAAAAAAAAAAAAAAAAAAAAAA [CACACA_negctrl_site972] | 8.01 ± 0.43
TTTTTTTTTTTTTTTTTTTTTTTTTTTTTTTGGGGG [CACACA_negctrl_site1570] | 9.13 ± 0.49
TTAATAACGTAATGTAAATGTTTCATACCCTTTTTT [CACACA_negctrl_site988] | 8.36 ± 0.43
TAATATTCAATTATACGTACACATATATATATATAT [XGTACX_site4245] | 10.2 ± 0.2
TATATATTTATATATGCATGTACATTTTTATTTATT [TGCATGCA_site1048] | 8.82 ± 0.25
TTGTTAATATATATATGTACTTATTTATTTATTTAT [XGTACX_site2274] | 8.51 ± 0.35
TATAATAATAATTATACATGCATGAATATTTATATG [TGCATGCA_site811] | 8.86 ± 0.16
TATAAAATTACATTTTGTCATTTATTTTTTCCCACT [TGCATGCA_negctrl_site110] | 8.28 ± 0.45
AATATATAGAGAGATATGCACACTGTATGAATGCAC [CACACA_site2677] | 8.58 ± 0.014
ATAAAAAAAAATATATGTACATATATAAATTGATAT [XGTACX_site7409] | 8.73 ± 0.42
ATAAAAAATATCACATAAAATAAAAAAAGAAAGGAT [XGTACX_negctrl_site294] | 9.06 ± 0.52
AATACACAAATATATTGTACATATATATATATATAT [XGTACX_site2440] | 9.85 ± 0.34
TTATCATTTTAAATCACACACATATATAAATATGTA [CACACA_site7359] | 8.28 ± 0.35
TTTTCCAGTAAATATTTTTTTATAATATTTATATAT [CACACA_negctrl_site387] | 8.3 ± 0.4
AATTAGATACTAACAAGTACATATATATATATATAT [XGTACX_site2252] | 10.2 ± 0.26
AATTATTTACCCTATACACACAAAACACGCTAAAAA [CACACA_site1211] | 8.79 ± 0.43
